# Sampled rows, rich in hits. Any-hit rate of the full collection: about 4.6%.
# UCHL1 inh: inhibitors of human UCHL1 deubiquitinase; AID 1645859; inhibition, % at 20 µM; 47,000 tested, 0.2% active; purified UCHL1, Ub-rhodamine cleavage fluorescence; P09936
# Target sequence (P09936 whole entry, looked up): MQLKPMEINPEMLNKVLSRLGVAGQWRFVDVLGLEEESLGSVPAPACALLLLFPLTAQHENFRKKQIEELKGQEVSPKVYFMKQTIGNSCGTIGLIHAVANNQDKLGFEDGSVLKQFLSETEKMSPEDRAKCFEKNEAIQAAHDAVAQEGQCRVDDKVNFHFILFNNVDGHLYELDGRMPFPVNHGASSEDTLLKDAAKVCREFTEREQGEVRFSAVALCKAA
# USP8 inh: blocks human USP8 ubiquitin-rhodamine cleavage. P40818. purified USP8, Ub-rhodamine cleavage fluorescence, 30 min. inhibition, % at 20 µM. 47,000 tested, 4.2% active
# USP7 inh: human USP7 deubiquitinase inhibition; Q93009; purified USP7, Ub-rhodamine cleavage fluorescence; inhibition, % at 20 µM; 47,000 tested, 0.3% active; AID 1645854
# USP10 inh: blocks human USP10 ubiquitin-rhodamine cleavage; purified USP10, Ub-rhodamine fluorescence, 60 min; inhibition, % at 20 µM; 47,000 tested, 1.1% active; AID 1645856
# An asterisk follows results filed as active; . = not tested or not shown. Cut-off read from the data, not from the text of the source: active = inhibition above about 30%; inactive = the rest.
SMILES,UCHL1 inh,USP8 inh,USP7 inh,USP10 inh
Cc1cc(Cl)ccc1OCC(=O)Nc1ccccc1,0.4,0.0,-13.5,2.3
O=C(Nc1nccnc1C(=O)NCc1ccccn1)c1ccccc1,1.5,37.7*,1.1,-0.5
Cc1cccc(-n2nc(C)c3c2NC(=O)CC3C(=O)c2ccc3c(c2)OCO3)c1 (stereo not drawn),-1.6,13.0,-37.5,-0.3
COc1cccc(-c2cc(CC(=O)Nc3ccc(C(N)=O)cc3)no2)c1,-7.8,40.2*,3.1,3.6
COc1ccc(/C=C/C(=O)Nc2cccc(S(=O)(=O)Nc3ccccc3Cl)c2)c(OC)c1,3.4,65.6*,8.8,62.1*
Nc1ccccc1SC(CC(=O)c1ccc(Cl)cc1)c1ccsc1 (stereo not drawn),0.7,72.7*,-4.8,7.1
Cc1ccc(CN2CCC(N3CCN(C(=O)c4snnc4C)CC3=O)CC2)cc1,2.6,11.4,0.7,-3.9
O=C(NC1CCCC1)C(c1ccncc1)N(C(=O)c1ccco1)c1ccc2c(c1)OCCO2 (stereo not drawn),3.0,48.5*,-3.0,-5.6
COc1cccc(NC(=O)Cn2cc(C(=O)c3ccc(C)cc3)c(=O)c3cc(Cl)ccc32)c1,12.6,72.6*,34.9*,42.8*
Cn1cc(CN[C@H]2[C@H](O)[C@H](O)C[C@@H]2c2ccc(C(F)(F)F)nc2)cn1,2.9,42.5*,-9.0,-2.6
Cc1ccc2c(c1)CCCN2C(=O)c1cn(Cc2ccccc2)nc1-c1cccnc1,-20.8,53.4*,-47.0,-7.1
O=C(Cn1cc(S(=O)(=O)Cc2ccccc2)c2ccccc21)NC1CCCCC1,-3.2,30.2*,-5.9,-1.8
CC(NC(=O)c1ccccc1)c1nc2ccccc2n1CC(=O)Nc1ccc2c(c1)OCO2 (stereo not drawn),0.1,74.0*,26.6,56.3*
O=C(Cn1ccc2ccn(Cc3ccccc3)c2c1=O)NC1CCCC1,1.3,14.9,-8.7,-1.7
O=C(Cc1nnc(NC(=O)Nc2cc(F)ccc2F)s1)NCc1ccccc1,-4.3,11.6,2.6,12.6
O=S(=O)(NC1=NCN(CCCO)CN1)c1ccc(Cl)cc1,0.5,5.5,0.5,1.0
O=C(Cc1cccc2ccccc12)N1CCC(Cc2ccccc2)CC1,4.9,10.3,-2.4,16.6
O=c1[nH]c2c(cc1CNc1ccc(Cl)cc1)c(-c1cccc(F)c1)nn2-c1ccccc1,-1.3,-8.7,14.4,4.9
COCCN1C(=O)CCc2cc(NS(=O)(=O)c3ccc(C)c(F)c3)ccc21,-0.8,-19.2,-0.9,-2.2
Cc1cc(NC(=O)CSc2nc3c(cnn3-c3ccc(F)cc3)c(=O)[nH]2)no1,2.2,-29.2,6.1,10.7
Cc1nnn(C23CC4CC(CC(CC(=O)NCc5ccc6c(c5)OCO6)(C4)C2)C3)n1,-3.0,-16.2,-2.7,0.5
NC(=O)c1ccccc1NCc1cc(=O)n2cc(Cl)ccc2n1,-17.9,-14.7,-19.8,-7.8
Cc1c(CCC(=O)N2CC[C@@]3(O)CCCC[C@H]3C2)c(=O)oc2cc(OCc3ccc(F)cc3F)ccc12,9.1,22.3,-2.4,2.0
O=C(CCCn1c(=O)[nH]c2ccc(Br)cc2c1=O)N1CCc2ccccc2C1,5.7,9.2,-13.1,6.2
O=c1c2[nH]c3ccc(Cl)cc3c2ncn1CCC1=CCCCC1,-1.1,14.2,0.0,-1.8
SMILES,UCHL1 inh,USP8 inh,USP7 inh,USP10 inh
O=C(CCCC1=NS(=O)(=O)c2ccccc2N1)NCc1ccccc1Cl,-4.4,-2.8,-2.5,-0.1
CSc1cccc(NC(=O)COc2cccc3ccccc23)c1,9.5,42.6*,14.7,26.0
Cc1ccc2nc(CN(C)c3ccccc3)cc(=O)n2c1,6.4,74.2*,-33.5,-7.2
Cc1ccc(NC(=O)c2nnn(-c3ccc(C)c(C)c3)c2C)cc1C,-0.4,0.0,-1.0,1.5
N#Cc1cccc(S(=O)(=O)c2c[nH]c3cc(Cl)ccc3c2=O)c1,0.6,56.8*,5.1,14.6
Cc1cc(/C=C2\C(=N)N3N=CSC3=NC2=O)c(C)n1-c1cccc(F)c1,0.2,-12.9,-6.0,9.3
Cc1ccc2nc(CNc3ccc(F)cc3C)cc(=O)n2c1,31.7*,93.0*,-18.7,23.2
O=C(Cn1c(=O)n(-c2ccc(F)cc2)c2ncccc21)NCc1ccccc1,1.5,37.2*,5.9,6.7
Cc1ccc(NC(=O)c2cc(-c3cccnc3)n[nH]2)cc1F,11.9,99.0*,-1.6,25.7
Cc1ccc(NC(=O)c2cc(-c3ccncc3)n[nH]2)cc1Cl,1.1,22.2,15.9,14.6
Cc1ccc(N2CC[C@@H]3[C@@H]2CCN3C(=O)c2cnoc2C)nn1,0.1,-135.7,4.2,0.7
CC(NC(=O)Cn1c(=O)n(-c2ccccc2)c2ncccc21)c1ccccc1 (stereo not drawn),-9.5,1.2,-9.9,-6.0
O=C(/C=C/c1ccco1)c1cccc([N+](=O)[O-])c1,19.3,50.1*,.,32.3*
O=c1cc(CN2CCc3ccccc32)cc[nH]1,-8.9,32.6*,-16.9,-7.4
Cc1cccc(Nc2nc3c(S(=O)(=O)c4ccc(C(C)(C)C)cc4)nnn3c3ccccc23)c1C,1.2,23.2,9.0,-0.3
Cc1cc(C)nc(SCc2cc(=O)n3[nH]c(C)c(-c4ccccc4)c3n2)n1,2.0,-108.0,9.5,12.6
CC(C)N1CC[C@@H]2[C@H]1C(=O)NC[C@H](CCC(=O)N1CCN(c3ccccn3)CC1)N2C,9.6,61.7*,-3.6,0.1
CCCCCCCC[C@@H](C)[C@@H]1OC(=O)[C@H](CO)NC(=O)[C@H](C(=O)c2c[nH]c3ccccc23)NC(=O)[C@@H](CCC(=O)O)NC(=O)[C@H]1C,1.7,0.3,-5.7,23.5
O=C(Cn1c(=O)n(Cc2ccc3c(c2)OCO3)c(=O)c2ncccc21)NCc1ccccc1,7.2,38.5*,1.2,-0.8
CC1CCC(Nc2ncnc3c2CN(C2CCNC2)C(=O)CN3C)CC1 (stereo not drawn),1.6,-128.2,1.1,-1.6
CCc1ccc(-n2c(C)cc(/C=C3\C(=N)N4N=CSC4=NC3=O)c2C)cc1,6.2,62.0*,-179.8,40.1*
O=C(Cn1ccc2ccn(Cc3ccccc3)c2c1=O)Nc1ccccc1Cl,-3.6,77.2*,16.7,26.5
COc1ccc(NC(=O)c2cc(-c3cccnc3)n[nH]2)cc1Cl,1.6,64.6*,2.4,8.7
CC(C)c1ccc(NC(=O)Cn2c(=O)n(Cc3ccncc3)c(=O)c3ncccc32)cc1,-0.4,1.0,-1.7,-2.8
CC(NC(=O)c1ccccc1)c1nc2ccccc2n1CC(=O)Nc1ccc(F)cc1 (stereo not drawn),4.4,66.1*,6.8,20.1
O=c1cc(CN2CCN(Cc3cccc(F)c3)CC2)cc[nH]1,-4.0,17.3,-8.6,-9.0
CC(=O)c1cccc(NC(=O)c2cc(-c3cccnc3)n[nH]2)c1,5.1,3.5,0.8,6.5
O=C(Cn1c(=O)n(Cc2ccc(F)cc2)c(=O)c2ncccc21)NCc1ccc(F)cc1,-3.5,43.6*,-64.0,-1.4
COc1cccc(Nc2nc3c(S(=O)(=O)c4ccccc4)nnn3c3ccccc23)c1,7.0,37.7*,23.6,19.7
CCc1ccc(NC(=O)Cn2c(=O)n(Cc3ccccc3)c(=O)c3nn(CC)cc32)cc1,5.1,98.2*,32.1*,56.2*

# Source: PubChem BioAssay
